Compound activity: PubChem BioAssay, several laboratories
CatL block – inhibitors of human cathepsin L | 58,000 compounds, 0.17% hits | P07711 | inhibition, %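 (tested at 10 µM)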 | purified cathepsin L, fluorogenic substrate, fluorescence; in the data active = inhibition above about 45%
CatB block – blocks human cathepsin B protease activity. inhibition, %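 (tested at 10 µM)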. 63,000 compounds, 0.1% hits. P07858. purified cathepsin B, fluorogenic substrate, fluorescence; in the data active = inhibition above about 21%
WNV NS2B-NS3 inh – WNV NS2B-NS3 proteinase inhibition. z-score (no concentration beside the values). WNV NS2B-NS3 protease, fluorogenic substrate Ex360/Em465; hits give low values. 65,000 compounds, 0.18% hits. P06935. AID 577; in the data active = z-score below about -3
Htt clearance – mutant huntingtin protein clearance. inhibition, % at 1.5 µM. 47,000 compounds, 0.42% hits. HeLa Exon1htt(103Q)mCFP, aggregate imaging; zero = plate's median compound well;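 active = inhibition of aggregate fluorescence above about 70%, also judged a hit by eye on the cell image, limit read from the data, passing the limit was not always enough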;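 note: cells exposed to compound for three days before fixation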
CatB mix inh – inhibitors of human cathepsin B in compound mixtures | Purified cathepsin B, AMC dipeptide fluorescence | inhibition, %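 (ten-compound pools at 5 µM per compound and 50 µM total)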 | P07858 | 62,000 compounds, 0.06% hits | AID 488; in the data active = inhibition above about 22%, passing the limit was not always enough
CatS block – human cathepsin S inhibition; P25774; inhibition, %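 (tested at 5 µM per compound within 10-compound mixtures)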; 62,000 compounds, 0.06% hits; recombinant cathepsin S, AMC dipeptide fluorescence, pooled mixtures; in the data active = inhibition above about 32%, passing the limit was not always enough
Target sequence (P25774 115-331 limits assumed): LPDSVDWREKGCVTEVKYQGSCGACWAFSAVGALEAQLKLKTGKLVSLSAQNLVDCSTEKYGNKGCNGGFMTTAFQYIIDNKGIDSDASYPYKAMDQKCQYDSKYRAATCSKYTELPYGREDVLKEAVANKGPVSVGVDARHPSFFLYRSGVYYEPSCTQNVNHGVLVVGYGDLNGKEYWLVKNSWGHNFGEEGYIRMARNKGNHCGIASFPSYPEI
Hits are given with their value; i = inactive; nt = no result shown. In the library only some 0.61% were active in any assay of this set; here they are far more common.

SMILES	CatL block	CatB block	WNV NS2B-NS3 inh	Htt clearance	CatB mix inh	CatS block
CN(c1ncc(C(F)(F)F)cc1Cl)n1cc(C(N)=O)c2ccccc2c1=O	nt	nt	nt	i	nt	nt
CN1CCN(C(=O)CSc2nc(-c3cccs3)cc(-c3cccs3)c2C#N)CC1	i	i	i	nt	i	i
COc1ccc(NC2=NCC(=O)N2c2ccccc2)c(OC)c1	i	i	i	nt	i	i
CC(C)(C)NS(=O)(=O)c1ccc(NS(C)(=O)=O)cc1	nt	nt	nt	i	nt	nt
O=c1c2c3c(sc2n2c(=S)[nH]nc2n1Cc1ccccc1)CN(Cc1ccccc1)CC3	nt	nt	nt	i	nt	nt
COc1cc(C2Nn3c(nnc3-c3ccccc3OC)S2)ccc1O (stereo unspecified)	nt	nt	nt	i	nt	nt
O=C(CSc1nnnn1-c1ccc2c(c1)OCCO2)Nc1nc2c(s1)CCCC2	i	i	i	76.9	i	i
Cc1n[nH]c(=O)nc1NCC1CCCO1 (stereo unspecified)	i	i	i	76	i	i
c1ccc(Nc2ncnc3c2oc2ccccc23)cc1	i	i	i	72.5	i	i
Cc1cc(C)cc(OCC(=O)Nc2ccc(N3CCCC3)cc2)c1	i	i	i	nt	i	i
COC(=O)Cc1cc(=O)[nH]c(Nc2nc3ccccc3o2)n1	i	i	i	75	i	i
CCc1nc(C)cc(N)c1OCc1ccccc1	i	i	i	nt	i	i
O=C(NCc1ccc(F)cc1)c1cnn2ccccc12	nt	nt	nt	75.0	nt	nt
O=C1CC(N2CCOCC2)C(=O)N1Cc1ccc(N2CCCC2=O)cc1 (stereo unspecified)	i	i	-3.2	i	i	i
CCCCCC(=O)Nc1ccc2oc(-c3cccnc3)nc2c1	nt	nt	i	70.6	nt	nt
O=C(CSc1nnc(-c2cccs2)n1-c1ccccc1)NCc1ccc2c(c1)OCO2	i	i	i	72.6	i	i
O=C(Nc1ccc2c(c1)OCO2)c1cccc(F)c1	i	i	i	i	i	i
O=C(Cn1nnc(-c2ccccc2-n2cnnn2)n1)N1CCCCC1	i	i	i	i	i	i
O=C(NCCCN1CCCCCC1)c1ccc(CS(=O)(=O)Cc2ccccc2F)o1	60.3	i	i	i	i	i
COc1ccc(-c2nnc(SCC(=O)N3CCCCC3)o2)cc1OC	i	i	i	nt	i	i
Cc1nn(C)c(C)c1S(=O)(=O)N(CC(=O)N1CCc2ccccc2C1)c1ccc(C(C)C)cc1	nt	nt	nt	i	nt	nt
Cc1ccc(S(=O)(=O)NCCC(=O)NCCN2CCCCCC2)cc1	64	i	i	nt	i	i
Cc1ccc(OCC(=O)Nc2ccc(N3CCCC3)cc2)cc1C	60.9	i	i	i	i	i
CCCN(CCC)CCNC(=O)c1cc2c(=O)n(C)c3ccccc3c2n1C	i	i	i	i	i	76.6
CC(C)(C)C(=O)Oc1cc(N)n(S(=O)(=O)c2ccccc2)n1	i	i	i	nt	i	i
SMILES	CatL block	CatB block	WNV NS2B-NS3 inh	Htt clearance	CatB mix inh	CatS block
COc1ccccc1N=Cc1nc(-c2ccccc2)oc1OC(C)=O	i	40.6	i	i	32.8	i
CCc1ccc(N(CC(=O)Nc2nc3ccc(C)cc3s2)S(=O)(=O)c2c(C)noc2C)cc1	nt	nt	nt	i	nt	nt
COCCNC(=O)C(c1cccc(OC)c1)N(C(=O)Cn1nnc2ccccc21)c1cccnc1 (stereo unspecified)	i	23.0	i	i	i	i
CC(=O)c1cc2c(cc1NC(=O)C1CC1)OCO2	nt	nt	nt	i	nt	nt
COc1ccc(S(=O)(=O)n2nc(OC(=O)c3ccccc3Br)cc2N)cc1	i	i	-4.23	nt	i	i
O=C(NCc1nc2ccccc2[nH]1)c1ccco1	i	i	i	nt	i	i
CCOc1ccc(N2C(=O)CN=C2Nc2ccccc2F)cc1	nt	nt	nt	97	nt	nt
Cn1c(C(=O)N2CCN(Cc3ccccc3)CC2)cc2c(=O)n(C)c3ccccc3c21	i	i	i	nt	i	51.4
COc1ccc(-c2nnc(SCC(=O)OC3CCCCC3)o2)cc1OC	i	i	i	72.5	i	i
C/C(CCc1ccc2c(c1)OCO2)=N\N=C(/N)SC1CC(=O)N(c2ccccc2F)C1=O (stereo unspecified)	nt	nt	nt	i	nt	nt
CCCNC(=O)Cn1c(=O)oc2ccccc21	nt	nt	nt	i	nt	nt
O=C(N1CCOCC1)N1CCN(C(=O)N2CCOCC2)CC1	nt	nt	nt	i	nt	nt
CCS(=O)(=O)N1Cc2ccccc2CC1C(=O)N1CCN(c2cccc(C)c2C)CC1 (stereo unspecified)	i	i	-3.1	i	i	i
Cn1c(=O)cc(OCC(=O)N2CCC(N3CCCCC3)CC2)c2ccccc21	nt	i	i	i	i	i
